Here are results for 29 molecules from PubChem BioAssay (NCI).

Molecules are shown by their SMILES. The panel holds about 83,000 compounds, 20% with a hit somewhere; the sample as a whole holds those more often.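 Cells were grown in 96-well plates and exposed to the test compound at a single concentration for 48 hours; results are reported as percent growth, with values below 10 considered active.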 Unmarked numbers belong to inactive results. Calls of active or inactive are those of the source.

Test in all cases: NCI-60 one-dose screen, 48 h (100 = growth as untreated, 0 = no growth, -100 = all killed)
Holding throughout (conditions): 10 µM

Assay [1] concerns HCT-15 colon.
For assay [2], the system named is HT29 colon.
Assay [3] deals with SNB-75 CNS.
Assay [4] deals with SNB-19 CNS.
Assay [5] has as its system PC-3 prostate.
Assay [6] relates to SK-MEL-5 melanoma.
For assay [7], the system named is UACC-62 melanoma.
Assay [8] has as its system LOX IMVI melanoma.
Assay [9] has as its system SK-MEL-28 melanoma.
The test system of assay [10] is U251 CNS.

`NC(N)=N/N=C(\N=Nc1ccccc1)c1ccc(Cl)cc1`: the growth in [1] was 22.1%; in assay [2], 21.2%; in assay [3], 60.6%; in assay [4], 81.9%; in assay [5], 25.1%; in [6], 65.1%. Also, the results for the growth in assay [7], in [8] and in assay [9] were -29.6% (active), -7.27% (active) and 75.3%, respectively.
Take `COc1cccc2ccc(CC(O)(c3ccccc3)c3ccccc3)nc12`: the growth in assay [1] was 54.7%; in assay [2], 91.8%; in assay [3], 74.6%; in assay [4], 96.6%; in assay [5], 79%; in assay [6], 87%. Further, the growth in assay [7] was 86.2%; in assay [8], 92.4%; in assay [9], 106%.
On to `COc1cc(C(=O)/C(C)=C/c2c[nH]c3ccccc23)cc(OC)c1OC`, for which the growth in assay [1] is 9.94% (active); in assay [2] it was 5.62% (active); in assay [3], 36.3%; in assay [4], 34%; in [5], 19.8%; in assay [6], -36.4% (active). The growth in [7] was 40.2%; in [8] it was 17.8%; in assay [9], 66.2%.
On to `COc1cc2c(cc1NC(=O)C(F)(F)F)-c1ccc(NC(=O)C(F)(F)F)cc1C2`, for which the growth in assay [1] is 106%; in assay [2], 106%; in assay [3] it was -1.06% (active); in assay [4], 86.4%; in [5] it was 90.8%; in assay [6], 90.8%. Besides, the growth was 92% in [7], 94.2% in assay [8] and 103% in [9].
On to `N#Cc1c(-c2ccc(Cl)cc2)n(O)c2ccccc12`, for which the growth is 22.6% in assay [1]; 82.8% in assay [2]; 12.5% in assay [3]; 11% in assay [4]; 41.2% in assay [5]; -57.5% (active) in assay [6]. Besides, the growth was 8.34% (active) in [7], 23.8% in [8] and 15.6% in assay [9].
With `CCOC(=O)/C(=C(\C)N)C1CC(=O)NC1=O` (stereo unspecified), the growth in [1] was 103%; in [2], 105%; in [3] it was 95.1%; in assay [4], 101%; in assay [5], 92.1%; in assay [6], 97.9%. For the same molecule, the growth in assay [7] is 103%; in assay [8] it was 95.7%; in [9] it was 98%.
For the molecule `COc1ccc(-c2nn(-c3cccc(Cl)c3)cc2-c2cc(-c3cccs3)[nH]c(=S)n2)cc1`, the growth was 45.7% in [1]; 62.2% in assay [2]; 67.4% in assay [3]; 44.7% in [4]; 48.5% in assay [5]; 52.2% in [6]. Moreover, the growth in assay [7] was 44.9%; in [8] it was 43.4%; in [9] it was 57.3%.
`COc1cc2cc(Oc3ccc(NC(=O)Nc4ccc(C(F)(F)F)cc4)cc3)c(C)nc2cc1OC`: the growth is 75.4% in assay [1]; 44.6% in assay [2]; 41% in [3]; 93.4% in assay [4]; 48.3% in [5]; 47.4% in assay [6]. The growth is 69.2% in assay [7], 56.4% in assay [8] and 58.4% in assay [9].
`Clc1ccc(/C=C2\CCCC3C2=Nc2ccccc2NC3c2ccc(Cl)cc2)cc1` (stereo unspecified): the growth in assay [1] is 63.7%; in assay [2], 16%; in [3] it was 88.2%; in assay [4], 92%; in assay [5], 77.3%; in [6] it was 88.7%. Further, the growth was 74.2% in assay [7], -27.5% (active) in assay [8] and 101% in assay [9].
`COc1ccc(N(C)c2ncnc3occ(C)c23)cc1`: the growth in assay [1] was 11.1%; in [2], 7.69% (active); in assay [3], 44.8%; in [4], 27.2%; in assay [10], 13.9%; in assay [6], -44.5% (active). In addition, the growth is 22.9% in assay [7], 17.7% in assay [8] and 134% in assay [9].
In the case of `COC(=O)C1OC1c1cc([N+](=O)[O-])ccc1OC` (stereo unspecified), the growth is 103% in assay [1]; 117% in assay [2]; 90.6% in [3]; 110% in [4]; 96% in assay [5]; 98.8% in assay [6]. Moreover, the growth is 106% in assay [7], 93.4% in assay [8] and 109% in assay [9].
Regarding `CCc1ccc(C2=NN(c3ccc(S(C)(=O)=O)cc3)C(=O)CC2)cc1`, the growth is 22.1% in [1]; 11.5% in assay [2]; 16.7% in [3]; 51.5% in [4]; 56.6% in assay [5]; 10.7% in assay [6]. The figures for the growth in assay [7], in assay [8] and in [9] were 38%, 35% and 50.7%, respectively.
Turning to `CC(=O)OC1CC2C(C)(C)CCC[C@]2(C)C2=C1C(O)=C(C(C)C)C(=O)C2=O` (stereo partly specified), the growth in assay [1] was -23.1% (active); in [2], 17.2%; in assay [3], -13.3% (active); in assay [4], 21.6%; in [10], 19.5%; in assay [6], -99.7% (active). The growth is -60.1% (active) in assay [7], -43% (active) in [8] and -42.8% (active) in assay [9].
Regarding `CN(C)CCC1(c2ccccc2)CCN(C)C1=O` (stereo unspecified), the growth was 102% in [1]; 106% in assay [2]; 95.8% in assay [3]; 105% in [4]; 99.7% in assay [5]; 96.1% in assay [6]. Also, the values for the growth in [7], in [8] and in assay [9] were 105%, 102% and 103%, respectively.
Take `O=C1/C(=C/c2cccc(F)c2)Cc2ccccc21`: the growth in assay [1] is 93.7%; in assay [2], 94.6%; in assay [3] it was 89.4%; in [4], 98.7%; in assay [5], 90%; in [6] it was 99.4%. Further, the growth in assay [7] is 99.2%; in assay [8], 96.7%; in assay [9], 105%.
Turning to `COc1cc2c(Nc3ccc(-c4ccc(N)cc4)cc3)ncnc2c(OC)c1OC`, the growth in assay [1] was 28.8%; in assay [2], 46.2%; in [3] it was 82.8%; in assay [4] it was 51.1%; in assay [5] it was 47.3%; in [6], -25.1% (active). For the same molecule, the growth in [7] is 7.02% (active); in assay [8], 31.1%; in assay [9], 75.6%.
For the molecule `O=C1/C=C/[C@@H](O)[C@@H]2C[C@@H](O)C[C@H]2/C=C/CCC[C@H](C(F)(F)F)O1`, the growth is 6.45% (active) in [1]; -28.3% (active) in assay [2]; 39.1% in assay [3]; 65.6% in assay [4]; 25.1% in assay [5]; -98.3% (active) in assay [6]. Moreover, the growth was -3.9% (active) in assay [7], -90.6% (active) in [8] and -8.65% (active) in assay [9].
On to `CN1CCN(c2cc3c(cc2F)c(=O)c(C(=O)O)cn3-c2ccc(F)cc2)CC1`, for which the growth in [1] was 99.2%; in assay [2], 91.2%; in assay [3], 55.2%; in [4], 98.2%; in [5] it was 90.4%; in assay [6], 95.5%. Also, the figures for the growth in assay [7], in assay [8] and in [9] were 90.2%, 84.7% and 105%, respectively.
Take `Cc1cc(=O)n2nnc3cc(C(F)(F)F)ccc3n12`: the growth in [1] was 101%; in assay [2], 104%; in [3], 116%; in assay [4], 109%; in assay [5] it was 101%; in [6], 109%. The growth in assay [7] is 102%; in [8] it was 106%; in [9], 118%.
For the molecule `Cc1ccc(-c2c3c(N)nc(-c4cccnc4)nc3nc3c2c(C)nn3-c2ccccc2)cc1`, the growth in assay [1] was 84.4%; in assay [2] it was 77.3%; in assay [3], -0.959% (active); in assay [4], 99.1%; in assay [5], 69.3%; in assay [6], 76.1%. The growth in [7] is 82.2%; in assay [8], 80.9%; in assay [9], 68.2%.
For `O=C1NC(=O)c2c(CCCSc3nc4ccccc4c(=O)n3CCc3ccccc3)cccc21`, the growth in assay [1] was 96%; in assay [2], 90.3%; in assay [3] it was 82.8%; in [4], 94.8%; in [5] it was 88.9%; in [6], 95.8%. The growth is 90% in [7], 81.8% in assay [8] and 105% in assay [9].
Consider `CCOC(=O)CC(S(=O)(=O)c1ccccc1)S(=O)(=O)c1ccccc1`, for which the growth in assay [1] is 93.4%; in assay [2], 91%; in assay [3], 96.2%; in [4], 93.4%; in [5], 97.7%; in assay [6] it was 96.6%. For the same molecule, the growth in [7] is 103%; in [8], 98.6%; in assay [9] it was 109%.
On to `O=C(COc1cccc(/C=C2\CSc3ccccc3C2=O)c1)c1ccc(Cl)cc1`, for which the growth is -49.7% (active) in assay [1]; -86.3% (active) in assay [2]; 94.6% in assay [3]; 60.8% in assay [4]; -39.6% (active) in assay [5]; -94.4% (active) in assay [6]. Besides, the growth in assay [7] was -73.9% (active); in assay [8], -100% (active); in assay [9] it was -81.7% (active).
Regarding `Cc1cn(-c2cc(F)cc(NC(=O)c3ccc(C)c(Nc4nccc(-c5cccnc5)n4)c3)c2)cn1`, the growth in [1] was 74.9%; in assay [2], 2.89% (active); in [3] it was -20.8% (active); in assay [4], 6.01% (active); in assay [5], 68.6%; in assay [6], 87.8%. For the same molecule, the growth in assay [7] is 40.9%; in assay [8], 17%; in [9] it was 28.2%.
Consider `Cc1ccc(C(=O)C2C(=O)C3CCC2C3)cc1` (stereo unspecified), for which the growth in assay [1] was 106%; in [2] it was 108%; in [3], 93.7%; in assay [4], 95.7%; in assay [5], 94.2%; in [6], 102%. Besides, the values for the growth in assay [7], in [8] and in [9] were 98.9%, 95.4% and 99.6%, respectively.
On to `Cc1cc(NC(=O)c2ccc(C)c(Nc3nccc(-c4cccnc4)n3)c2)cc(-n2cnc(C)c2)c1`, for which the growth in [1] is 58.6%; in assay [2] it was -18.6% (active); in [3], -14% (active); in assay [4] it was 66.6%; in [5], 61.4%; in [6] it was 65.7%. In addition, the results for the growth in [7], in assay [8] and in [9] were 44.6%, 2.11% (active) and 41.5%, respectively.
Take `CCOC(=O)C1=CSC2=NC3=C(CCC/C3=C\c3ccc(Cl)cc3)C(c3ccc(Cl)cc3)N12` (stereo unspecified): the growth was 91.9% in assay [1]; 82.8% in assay [2]; 86.4% in [3]; 81.3% in [4]; 101% in assay [5]; 84.7% in assay [6]. Moreover, the values for the growth in assay [7], in assay [8] and in [9] were 82%, 74.9% and 99.5%, respectively.
`O=C(c1ccccc1)N(C(=O)c1ccccc1)N1CCCC1`: the growth in assay [1] was 107%; in assay [2], 102%; in assay [3] it was 87.3%; in assay [4] it was 107%; in assay [5], 88.4%; in [6], 98.4%. Further, the growth is 85.8% in [7], 90.9% in assay [8] and 114% in assay [9].
For `COc1ccc(-c2nn(-c3cccc(Cl)c3)cc2-c2cc(-c3ccccc3)[nH]c(=O)c2C#N)cc1`, the growth in assay [1] is 63.8%; in assay [2], 55.6%; in [3] it was 38.4%; in [4], 45.2%; in assay [5], 71.6%; in assay [6] it was 39.9%. In addition, the values for the growth in assay [7], in assay [8] and in assay [9] were 35%, 55.6% and 71%, respectively.
